The values below come from publication PMC8384837, “Expanding the binding specificity for RNA recognition by a PUF domain”.

Experiment in all cases: yeast three-hybrid, YBZ-1, SC-Leu-His + 0.5 mM 3-AT, 4 days
What all share (conditions): tags: N-Gal4 AD-HA kept; label: inside an RPR1-promoter hybrid RNA with tandem MS2 sites; ssRNA

In one experiment the target is PUM1 PUF domain R5-GRP (Homo sapiens, UniProt Q14671 828-1176, C1007G;Q1011P). Summed up: (§1)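 Each repeat of the Pumilio-1 PUF domain was randomized at its three base-contacting residues, and these libraries were co-expressed from a centromeric plasmid with matching RNA elements in strain YBZ-1. After four days on SC-Leu (input) or SC-Leu-His + 0.5 mM 3-AT (selection), the repeat regions were PCR-amplified and Illumina-sequenced. The interaction score compares variant frequency between input and selection as a log change, computed in log2 with a pseudocount of 1 for absent variants.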
Sequence of PUM1 PUF domain R5-GRP (Q14671 828-1176 C1007G/Q1011P): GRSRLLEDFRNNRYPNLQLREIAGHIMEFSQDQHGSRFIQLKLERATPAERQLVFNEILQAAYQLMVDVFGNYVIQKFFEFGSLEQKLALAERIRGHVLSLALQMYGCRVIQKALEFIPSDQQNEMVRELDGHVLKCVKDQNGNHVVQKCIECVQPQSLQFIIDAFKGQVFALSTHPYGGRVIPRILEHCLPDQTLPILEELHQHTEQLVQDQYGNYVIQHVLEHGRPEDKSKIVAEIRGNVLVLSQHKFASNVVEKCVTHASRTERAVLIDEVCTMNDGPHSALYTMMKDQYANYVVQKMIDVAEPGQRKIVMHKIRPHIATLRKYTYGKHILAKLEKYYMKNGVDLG

For another experiment, the target named is PUM1 PUF domain R5-DRL (Homo sapiens, UniProt Q14671 828-1176, C1007D;Q1011L). An outline of the steps:
as §1

In another experiment the target is PUM1 PUF domain R5-SKQ (Homo sapiens, UniProt Q14671 828-1176, C1007S;R1008K). Summed up: as §1
Sequence of PUM1 PUF domain R5-SKQ (Q14671 828-1176 C1007S/R1008K): as the sequence (Q14671 828-1176 C1007G/Q1011P) above, with G180S, R181K, P184Q counted along it
A further experiment deals with PUM1 PUF domain R5-ERG (Homo sapiens, UniProt Q14671 828-1176, C1007E;Q1011G). Summed up:
as §1

The next experiment concerns the target PUM1 PUF domain R5-QVR (Homo sapiens, UniProt Q14671 828-1176, C1007Q;R1008V;Q1011R). An outline of the steps:
as §1

Another experiment has as its target PUM1 PUF domain R5-GPR (Homo sapiens, UniProt Q14671 828-1176, C1007G;R1008P;Q1011R). Summed up: as §1
In a further experiment the target is PUM1 PUF domain R5-KSQ (Homo sapiens, UniProt Q14671 828-1176, C1007K;R1008S). Summed up: as §1
Sequence of PUM1 PUF domain R5-KSQ (Q14671 828-1176 C1007K/R1008S): as the sequence (Q14671 828-1176 C1007G/Q1011P) above, with G180K, R181S, P184Q counted along it
The next experiment addresses PUM1 PUF domain R3-YWT (Homo sapiens, UniProt Q14671 828-1176, C935Y;R936W;Q939T). An outline of the steps: as §1
The target in another experiment is PUM1 PUF domain R8-RHP (Homo sapiens, UniProt Q14671 828-1176, N1122R;Y1123H;Q1126P). Summed up:
as §1

The target of the next experiment is PUM1 PUF domain R4-CNC (Homo sapiens, UniProt Q14671 828-1176, N971C;H972N;Q975C). Summed up:
as §1

In the next experiment the target is PUM1 PUF domain R7-HHP (Homo sapiens, UniProt Q14671 828-1176, S1079H;N1080H;E1083P). Summed up:
as §1

In the next experiment the target is PUM1 PUF domain R1-SGR (Homo sapiens, UniProt Q14671 828-1176, R864G;Q867R). Summed up: as §1
Sequence of PUM1 PUF domain R1-SGR (Q14671 828-1176 R864G/Q867R): as the sequence (Q14671 828-1176 C1007G/Q1011P) above, with R37G, Q40R, G180C, P184Q counted along it
A further experiment deals with PUM1 PUF domain R1-RLE (Homo sapiens, UniProt Q14671 828-1176, S863R;R864L;Q867E). Summed up:
as §1

In the next experiment the target is PUM1 PUF domain R7-KRQ (Homo sapiens, UniProt Q14671 828-1176, S1079K;N1080R;E1083Q). Summed up:
as §1

Another experiment has as its target PUM1 PUF domain R7-KPM (Homo sapiens, UniProt Q14671 828-1176, S1079K;N1080P;E1083M). An outline of the steps:
as §1

For a further experiment, the target named is PUM1 PUF domain R4-CPC (Homo sapiens, UniProt Q14671 828-1176, N971C;H972P;Q975C). An outline of the steps:
as §1

A further experiment deals with PUM1 PUF domain R3-FSG (Homo sapiens, UniProt Q14671 828-1176, C935F;R936S;Q939G). An outline of the steps:
as §1

Another experiment addresses PUM1 PUF domain R3-CYF (Homo sapiens, UniProt Q14671 828-1176, R936Y;Q939F). An outline of the steps: as §1
The target of another experiment is PUM1 PUF domain R5-KYK (Homo sapiens, UniProt Q14671 828-1176, C1007K;R1008Y;Q1011K). An outline of the steps: as §1
Sequence of PUM1 PUF domain R5-KYK (Q14671 828-1176 C1007K/R1008Y/Q1011K): as the sequence (Q14671 828-1176 C1007G/Q1011P) above, with G180K, R181Y, P184K counted along it
The target of the next experiment is PUM1 PUF domain R8-HYC (Homo sapiens, UniProt Q14671 828-1176, N1122H;Q1126C). Summed up:
as §1

Sequence of PUM1 PUF domain R5-ERG (Q14671 828-1176 C1007E/Q1011G): as the sequence (Q14671 828-1176 C1007G/Q1011P) above, with G180E, P184G counted along it
Sequence of PUM1 PUF domain R1-RLE (Q14671 828-1176 S863R/R864L/Q867E): as the sequence (Q14671 828-1176 C1007G/Q1011P) above, with S36R, R37L, Q40E, G180C, P184Q counted along it
Sequence of PUM1 PUF domain R5-DRL (Q14671 828-1176 C1007D/Q1011L): as the sequence (Q14671 828-1176 C1007G/Q1011P) above, with G180D, P184L counted along it
Sequence of PUM1 PUF domain R8-RHP (Q14671 828-1176 N1122R/Y1123H/Q1126P): as the sequence (Q14671 828-1176 C1007G/Q1011P) above, with G180C, P184Q, N295R, Y296H, Q299P counted along it
Sequence of PUM1 PUF domain R5-GPR (Q14671 828-1176 C1007G/R1008P/Q1011R): as the sequence (Q14671 828-1176 C1007G/Q1011P) above, with R181P, P184R counted along it
Sequence of PUM1 PUF domain R7-HHP (Q14671 828-1176 S1079H/N1080H/E1083P): as the sequence (Q14671 828-1176 C1007G/Q1011P) above, with G180C, P184Q, S252H, N253H, E256P counted along it
Sequence of PUM1 PUF domain R3-CYF (Q14671 828-1176 R936Y/Q939F): as the sequence (Q14671 828-1176 C1007G/Q1011P) above, with R109Y, Q112F, G180C, P184Q counted along it
Sequence of PUM1 PUF domain R7-KRQ (Q14671 828-1176 S1079K/N1080R/E1083Q): as the sequence (Q14671 828-1176 C1007G/Q1011P) above, with G180C, P184Q, S252K, N253R, E256Q counted along it
Sequence of PUM1 PUF domain R4-CNC (Q14671 828-1176 N971C/H972N/Q975C): as the sequence (Q14671 828-1176 C1007G/Q1011P) above, with N144C, H145N, Q148C, G180C, P184Q counted along it
Sequence of PUM1 PUF domain R7-KPM (Q14671 828-1176 S1079K/N1080P/E1083M): as the sequence (Q14671 828-1176 C1007G/Q1011P) above, with G180C, P184Q, S252K, N253P, E256M counted along it
Sequence of PUM1 PUF domain R4-CPC (Q14671 828-1176 N971C/H972P/Q975C): as the sequence (Q14671 828-1176 C1007G/Q1011P) above, with N144C, H145P, Q148C, G180C, P184Q counted along it
Sequence of PUM1 PUF domain R3-FSG (Q14671 828-1176 C935F/R936S/Q939G): as the sequence (Q14671 828-1176 C1007G/Q1011P) above, with C108F, R109S, Q112G, G180C, P184Q counted along it
Sequence of PUM1 PUF domain R5-QVR (Q14671 828-1176 C1007Q/R1008V/Q1011R): as the sequence (Q14671 828-1176 C1007G/Q1011P) above, with G180Q, R181V, P184R counted along it
Sequence of PUM1 PUF domain R8-HYC (Q14671 828-1176 N1122H/Q1126C): as the sequence (Q14671 828-1176 C1007G/Q1011P) above, with G180C, P184Q, N295H, Q299C counted along it
Sequence of PUM1 PUF domain R3-YWT (Q14671 828-1176 C935Y/R936W/Q939T): as the sequence (Q14671 828-1176 C1007G/Q1011P) above, with C108Y, R109W, Q112T, G180C, P184Q counted along it

“GGCUAGAACUAGUGGAUCCCCCGGCGCCCGGCGGCUCGAGCCCGGGUAAGUGUGAAUAGUCUGCAUGCCGCCGGGCGCCAUGCCUGCAGGUCGACUCUAGAAAACAUG”: the binding signal with PUM1 PUF domain R5-GRP is 1.44 log2 enrichment (interaction score); with PUM1 PUF domain R5-DRL, 1.6 log2 enrichment (interaction score); in the experiment with PUM1 PUF domain R5-SKQ it was 2.39 log2 enrichment (interaction score); with PUM1 PUF domain R5-ERG, 1.54 log2 enrichment (interaction score).
Turning to “GGCUAGAACUAGUGGAUCCCCCGGCGCCCGGCGGCUCGAGCCCGGGUAAGUGUCAAUAGUCUGCAUGCCGCCGGGCGCCAUGCCUGCAGGUCGACUCUAGAAAACAUG”, the binding signal was 3.01 log2 enrichment (interaction score) with PUM1 PUF domain R5-QVR, 4.4 log2 enrichment (interaction score) in the experiment with PUM1 PUF domain R5-GPR, 2.14 log2 enrichment (interaction score) in the experiment with PUM1 PUF domain R5-ERG and 5.03 log2 enrichment (interaction score) in the experiment with PUM1 PUF domain R5-KSQ.
For the sequence “GGCUAGAACUAGUGGAUCCCCCGGCGCCCGGCGGCUCGAGCCCGGGUAAGUGUAAUUAGUCUGCAUGCCGCCGGGCGCCAUGCCUGCAGGUCGACUCUAGAAAACAUG”, the binding signal with PUM1 PUF domain R3-YWT was 2.71 log2 enrichment (interaction score).
Regarding “GGCUAGAACUAGUGGAUCCCCCGGCGCCCGGCGGCUCGAGCCCGGGUAAGCGUAAAUAGUCUGCAUGCCGCCGGGCGCCAUGCCUGCAGGUCGACUCUAGAAAACAUG”, the binding signal in the experiment with PUM1 PUF domain R8-RHP was 5.5 log2 enrichment (interaction score).
Take “GGCUAGAACUAGUGGAUCCCCCGGCGCCCGGCGGCUCGAGCCCGGGUAAGUGUAUAUAGUCUGCAUGCCGCCGGGCGCCAUGCCUGCAGGUCGACUCUAGAAAACAUG”: the binding signal with PUM1 PUF domain R4-CNC is 3.13 log2 enrichment (interaction score).
Consider “GGCUAGAACUAGUGGAUCCCCCGGCGCCCGGCGGCUCGAGCCCGGGUAAGUGUUAAUAGUCUGCAUGCCGCCGGGCGCCAUGCCUGCAGGUCGACUCUAGAAAACAUG”, for which the binding signal is 0.43 log2 enrichment (interaction score) in the experiment with PUM1 PUF domain R5-GRP and 2.39 log2 enrichment (interaction score) with PUM1 PUF domain R5-GPR.
As to “GGCUAGAACUAGUGGAUCCCCCGGCGCCCGGCGGCUCGAGCCCGGGUAAGUAUAAAUAGUCUGCAUGCCGCCGGGCGCCAUGCCUGCAGGUCGACUCUAGAAAACAUG”, the binding signal with PUM1 PUF domain R7-HHP was 2.33 log2 enrichment (interaction score).
Take “GGCUAGAACUAGUGGAUCCCCCGGCGCCCGGCGGCUCGAGCCCGGGUAAGUGUAAAUCGUCUGCAUGCCGCCGGGCGCCAUGCCUGCAGGUCGACUCUAGAAAACAUG”: the binding signal with PUM1 PUF domain R1-SGR is 3.72 log2 enrichment (interaction score); with PUM1 PUF domain R1-RLE, 2.67 log2 enrichment (interaction score).
As for “GGCUAGAACUAGUGGAUCCCCCGGCGCCCGGCGGCUCGAGCCCGGGUAAGUCUAAAUAGUCUGCAUGCCGCCGGGCGCCAUGCCUGCAGGUCGACUCUAGAAAACAUG”, the binding signal in the experiment with PUM1 PUF domain R7-KRQ was 2.89 log2 enrichment (interaction score); with PUM1 PUF domain R7-HHP, 2.54 log2 enrichment (interaction score); with PUM1 PUF domain R7-KPM it was 3.19 log2 enrichment (interaction score).
As for “GGCUAGAACUAGUGGAUCCCCCGGCGCCCGGCGGCUCGAGCCCGGGUAAGUGUACAUAGUCUGCAUGCCGCCGGGCGCCAUGCCUGCAGGUCGACUCUAGAAAACAUG”, the binding signal with PUM1 PUF domain R4-CPC is 2.9 log2 enrichment (interaction score).
With “GGCUAGAACUAGUGGAUCCCCCGGCGCCCGGCGGCUCGAGCCCGGGUAAGUGUAAAUUGUCUGCAUGCCGCCGGGCGCCAUGCCUGCAGGUCGACUCUAGAAAACAUG”, the binding signal with PUM1 PUF domain R1-RLE is 2.88 log2 enrichment (interaction score).
On to “GGCUAGAACUAGUGGAUCCCCCGGCGCCCGGCGGCUCGAGCCCGGGUAAGUGUAAGUAGUCUGCAUGCCGCCGGGCGCCAUGCCUGCAGGUCGACUCUAGAAAACAUG”, for which, in the experiment with PUM1 PUF domain R3-FSG, the binding signal was 3.59 log2 enrichment (interaction score).
With “GGCUAGAACUAGUGGAUCCCCCGGCGCCCGGCGGCUCGAGCCCGGGUAAGUGUAAAUAGUCUGCAUGCCGCCGGGCGCCAUGCCUGCAGGUCGACUCUAGAAAACAUG”, the binding signal was 2.96 log2 enrichment (interaction score) with PUM1 PUF domain R5-GRP; 5.41 log2 enrichment (interaction score) with PUM1 PUF domain R3-CYF; 5.42 log2 enrichment (interaction score) with PUM1 PUF domain R8-RHP; 2.34 log2 enrichment (interaction score) with PUM1 PUF domain R5-DRL; 2.74 log2 enrichment (interaction score) in the experiment with PUM1 PUF domain R5-KYK; 3.69 log2 enrichment (interaction score) with PUM1 PUF domain R8-HYC. In the experiment with PUM1 PUF domain R5-ERG, the binding signal was 3.47 log2 enrichment (interaction score).
